In the supplement of paper PMC8728848:
Only a selection was taken, and the strongest signals are over-represented in it overall.

What was measured:
Assay in all cases: glycan array binding signal (z-score within array); higher = stronger binding
Conditions in all cases: glycan notation: IUPAC condensed, linker removed
[1] = molecular target: Fuc(a1-2)Gal(b1-3)GalNAc
Summary of the method: (§1)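 From the Consortium for Functional Glycomics database, 3228 arrays were curated, keeping only those whose protein sequence was available. Binding is given as a within-array Z-score averaged across arrays sharing a protein sequence and across linkers. Negative Z-scores can be read as non-binding.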

[2] = molecular target: Fuc(a1-2)Gal(b1-3)GlcNAc
Summary of the method: as §1

[3] = molecular target: Fuc(a1-2)Gal(b1-3)GlcNAc(b1-2)Man(a1-3)[Fuc(a1-2)Gal(b1-3)GlcNAc(b1-2)Man(a1-6)]Man(b1-4)GlcNAc(b1-4)GlcNAc
Summary of the method: as §1

[4] = molecular target: Fuc(a1-2)Gal(b1-3)GlcNAc(b1-3)GalNAc
Summary of the method: as §1

[5] = molecular target: Fuc(a1-2)Gal(b1-3)GlcNAc(b1-3)[Neu5Ac(a2-6)Gal(b1-4)GlcNAc(b1-6)]Gal(b1-4)Glc
Summary of the method: as §1

[6] = molecular target: Fuc(a1-2)Gal(b1-4)GlcNAc(b1-2)Man
Summary of the method: as §1

[7] = molecular target: Fuc(a1-2)Gal(b1-4)GlcNAc6S
Summary of the method: as §1

[8] = molecular target: Fuc(a1-2)Gal6S(b1-4)Glc
Summary of the method: as §1

[9] = molecular target: Fuc(a1-2)[Gal(a1-3)]Gal(b1-4)GlcNAc(b1-2)Man(a1-3)[Fuc(a1-2)[Gal(a1-3)]Gal(b1-4)GlcNAc(b1-2)Man(a1-6)]Man(b1-4)GlcNAc(b1-4)[Fuc(a1-6)]GlcNAc
Summary of the method: as §1

[10] = molecular target: Fuc(a1-2)[GalNAc(a1-3)]Gal(b1-3)GlcNAc(b1-2)Man(a1-3)[Fuc(a1-2)[GalNAc(a1-3)]Gal(b1-3)GlcNAc(b1-2)Man(a1-6)]Man(b1-4)GlcNAc(b1-4)[Fuc(a1-6)]GlcNAc
Summary of the method: as §1

[11] = molecular target: Fuc(a1-2)[GalNAc(a1-3)]Gal(b1-3)GlcNAc(b1-6)GalNAc
Summary of the method: as §1

[12] = molecular target: Gal(a1-3)Gal(b1-4)GlcNAc(b1-3)GalNAc
Summary of the method: as §1

[13] = molecular target: Gal(b1-3)GlcNAc(b1-6)[Gal(b1-3)]GalNAc
Summary of the method: as §1

[14] = molecular target: Gal(b1-3)[Fuc(a1-4)]GlcNAc
Summary of the method: as §1

[15] = molecular target: Gal(b1-4)GlcNAc(b1-2)Man(a1-3)[Gal(b1-4)GlcNAc(b1-2)Man(a1-6)][Gal(b1-4)GlcNAc(b1-4)]Man(b1-4)GlcNAc(b1-4)[Fuc(a1-6)]GlcNAc
Summary of the method: as §1

[16] = molecular target: Gal(b1-4)GlcNAc(b1-2)Man(a1-6)Man(b1-4)GlcNAc(b1-4)GlcNAc
Summary of the method: as §1

[17] = molecular target: Gal3S(b1-3)GalNAc
Summary of the method: as §1

[18] = molecular target: Gal3S(b1-3)[Fuc(a1-4)]GlcNAc
Summary of the method: as §1

[19] = molecular target: Gal6S(b1-4)Glc
Summary of the method: as §1

[20] = molecular target: GalNAc(b1-4)GlcNAc(b1-2)Man
Summary of the method: as §1

[21] = molecular target: GalNAc(b1-6)GalNAc
Summary of the method: as §1

[22] = molecular target: GalNAc3S(b1-4)[Fuc(a1-3)]GlcNAc
Summary of the method: as §1

[23] = molecular target: GalNAc6S(b1-4)GlcNAc
Summary of the method: as §1

[24] = molecular target: GlcNAc(a1-3)Gal(b1-4)GlcNAc
Summary of the method: as §1

[25] = molecular target: GlcNAc(a1-4)Gal(b1-3)GlcNAc
Summary of the method: as §1

[26] = molecular target: GlcNAc(a1-4)Gal(b1-4)GlcNAc(b1-3)Gal(b1-4)GlcNAc(b1-3)Gal(b1-4)GlcNAc
Summary of the method: as §1

[27] = molecular target: GlcNAc(b1-2)Man(a1-3)[GlcNAc(b1-2)Man(a1-6)]Man(b1-4)GlcNAc(b1-4)[Fuc(a1-6)]GlcNAc
Summary of the method: as §1

[28] = molecular target: GlcNAc(b1-2)Man(a1-3)[GlcNAc(b1-4)][GlcNAc(b1-2)Man(a1-6)]Man(b1-4)GlcNAc(b1-4)GlcNAc
Summary of the method: as §1

[29] = molecular target: GlcNAc(b1-2)Man(a1-3)[GlcNAc(b1-4)][GlcNAc(b1-2)Man(a1-6)]Man(b1-4)GlcNAc(b1-4)[Fuc(a1-6)]GlcNAc
Summary of the method: as §1

[30] = molecular target: GlcNAc(b1-4)GlcNAc(b1-4)GlcNAc
Summary of the method: as §1

[31] = molecular target: GlcNAc(b1-4)GlcNAc(b1-4)GlcNAc(b1-4)GlcNAc(b1-4)GlcNAc(b1-4)GlcNAc
Summary of the method: as §1

[32] = molecular target: Man(a1-2)Man(a1-3)[Man(a1-6)]Man(a1-6)[Man(a1-2)Man(a1-3)]Man(b1-4)GlcNAc(b1-4)GlcNAc
Summary of the method: as §1

[33] = molecular target: Man(a1-2)Man(a1-6)[Man(a1-3)]Man(a1-6)[Man(a1-2)Man(a1-2)Man(a1-3)]Man
Summary of the method: as §1

[34] = molecular target: MurNAc(b1-4)GlcNAc
Summary of the method: as §1

[35] = molecular target: Neu5Ac(a2-6)Gal
Summary of the method: as §1

[36] = molecular target: Neu5Ac(a2-6)Gal(b1-4)GlcNAc(b1-2)Man(a1-3)[GlcNAc(b1-2)Man(a1-6)]Man(b1-4)GlcNAc(b1-4)GlcNAc
Summary of the method: as §1

[37] = molecular target: Neu5Ac(a2-6)Gal(b1-4)GlcNAc(b1-3)Gal(b1-4)GlcNAc(b1-3)[Neu5Ac(a2-6)Gal(b1-4)GlcNAc(b1-3)Gal(b1-4)GlcNAc(b1-6)]GalNAc
Summary of the method: as §1

[38] = molecular target: Neu5Ac(a2-6)GalNAc(b1-4)GlcNAc
Summary of the method: as §1

[39] = molecular target: Neu5Ac(a2-6)GlcNAc(b1-4)GlcNAc(b1-4)GlcNAc
Summary of the method: as §1

[40] = molecular target: Neu5Gc(a2-3)Gal(b1-4)GlcNAc
Summary of the method: as §1

B1: NKR-PIC (Mus musculus) (protein)
chain: GTGQKPSREKCCVFIQENLNKTTDCSVNLECPQDWLLHRDKCFHVSQVSNTWEEGQADCGRKGATLLLIQDQEELRFLLDSIKEKYNSFWIGLRFTLPDMNWKWINGTTFNSDVLKITGVTENGSCASILGDKVTPESCASDNRWICQKELNHETPSNDSGT
glycan array binding signal (z-score) [1]: -0.288 | glycan array binding signal (z-score) [2]: -0.281 | glycan array binding signal (z-score) [3]: -0.138 | glycan array binding signal (z-score) [4]: -0.371 | glycan array binding signal (z-score) [5]: -0.362 | glycan array binding signal (z-score) [6]: -0.316 | glycan array binding signal (z-score) [7]: -0.32 | glycan array binding signal (z-score) [8]: -0.317 | glycan array binding signal (z-score) [9]: -0.335 | glycan array binding signal (z-score) [10]: -0.375 | glycan array binding signal (z-score) [11]: -0.363 | glycan array binding signal (z-score) [12]: -0.361 | glycan array binding signal (z-score) [13]: -0.308 | glycan array binding signal (z-score) [14]: -0.262 | glycan array binding signal (z-score) [15]: -0.225 | glycan array binding signal (z-score) [16]: -0.334 | glycan array binding signal (z-score) [17]: -0.25 | glycan array binding signal (z-score) [18]: -0.318 | glycan array binding signal (z-score) [19]: -0.305 | glycan array binding signal (z-score) [20]: 5.67 | glycan array binding signal (z-score) [21]: 0.458 | glycan array binding signal (z-score) [22]: -0.38 | glycan array binding signal (z-score) [23]: 4.94 | glycan array binding signal (z-score) [24]: 3.83 | glycan array binding signal (z-score) [25]: 1.3 | glycan array binding signal (z-score) [26]: 4.1 | glycan array binding signal (z-score) [27]: -0.287 | glycan array binding signal (z-score) [28]: 3.99 | glycan array binding signal (z-score) [29]: 3.73 | glycan array binding signal (z-score) [30]: 4.83 | glycan array binding signal (z-score) [31]: 4.62 | glycan array binding signal (z-score) [32]: -0.325 | glycan array binding signal (z-score) [33]: -0.367 | glycan array binding signal (z-score) [34]: 4.79 | glycan array binding signal (z-score) [35]: -0.258 | glycan array binding signal (z-score) [36]: -0.338 | glycan array binding signal (z-score) [37]: -0.332 | glycan array binding signal (z-score) [38]: 4.03 | glycan array binding signal (z-score) [39]: 5.02 | glycan array binding signal (z-score) [40]: -0.264
